Data as given in PubChem BioAssay (Tox21).
Inconclusive results are not listed. Where a call stands in place of a potency, no number is given. Activity calls are given as the source filed them. Calls come from the whole dose curve; as a rule, active = well fitted activation curve with a large enough effect in the repeat runs; inconclusive = weak or mixed curves; inactive = flat fitted curve, though single readings scatter.

Assay: A CellTox Green Cytotoxicity Assay to monitor cytotoxicity in HepG2 cells - 24 hour (AID 1224878); note: nearly all actives have a fitted effect of over 45% in size
Conditions: CellTox Green fluorescence; series mostly up to 76.8 µM
Method in brief: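 Read-out is fluorescence of a cyanine dye excluded from live cells that stains DNA of dead HepG2 cells, with signal proportional to cytotoxicity. Plates were read at 0, 8, 16, 24, 32 and 40 h after compound addition.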
Potency is the fitted concentration of half-maximal effect.

Q: Which Potency does the source give for `Cc1cc(OI)c(C(C)C)cc1-c1cc(C(C)C)c(OI)cc1C` here?
A: inactive

Q: Which Potency does the source give for `C[N+](C)(C)CCOC(N)=O` here?
A: inactive

Q: Which Potency does the source give for `CC(C)(O)c1ccccc1CC[C@@H](SCC1(CC(=O)O)CC1)c1cccc(/C=C/c2ccc3ccc(Cl)cc3n2)c1` here?
A: inactive

Q: For `CCCCC(CC)CNCC(CC)CCCC` (centres undefined), which Potency is on record?
A: inactive

Q: For `COCCOC`, which Potency is on record?
A: inactive

Q: Which Potency does the source give for `CC(=O)Nc1ccccc1C` here?
A: inactive

Q: For `C/C=C(\C)C(=O)OCCC(C)CCC=C(C)C` (centres undefined), which Potency is on record?
A: inactive

Q: With `CCCCCCCC/C=C\CCCCCCCC(=O)OC(CO)CO` as the compound, how does the Potency read?
A: inactive

Q: With `CCn1nc(C)c2c1C(=O)NCC(c1ccc(O)cc1)=N2` as the compound, how does the Potency read?
A: inactive

Q: Which Potency does the source give for `Cc1ccnc2ccccc12` here?
A: inactive

Q: Which Potency does the source give for `CCn1cc(C(=O)O)c(=O)c2cc(F)c(N3CCNCC3)nc21` here?
A: inactive

Q: Which Potency does the source give for `Brc1cc(-c2ccc(Br)c(Br)c2Br)cc(Br)c1Br` here?
A: inactive

Q: Which Potency does the source give for `CCC1(C)CC(=O)NC1=O` (centres undefined) here?
A: inactive

Q: Which Potency does the source give for `O=S(=O)(c1ccccc1)c1ccc(Cl)cc1` here?
A: inactive

Q: For `O=C(O)c1c(O)c(-c2ccccc2)nc2ccccc12`, which Potency is on record?
A: inactive

Q: For `CC(C)(C)C(=O)O`, which Potency is on record?
A: inactive

Q: For `CCOC(=O)OCC`, which Potency is on record?
A: inactive

Q: For `CN1Cc2cc(C(=O)N3CCC(C4CCNCC4)CC3)ccc2N[C@@H](CC(=O)O)C1=O`, which Potency is on record?
A: inactive

Q: Which Potency does the source give for `OC(CCCN1CCCCC1)(c1ccccc1)c1ccccc1` here?
A: inactive

Q: Which Potency does the source give for `CCN(CC)CCNC(=O)c1ccc(NC(C)=O)cc1` here?
A: inactive

Q: With `CC(C)CCCCCOC(=O)CCCCC(=O)OCCCCCC(C)C` as the compound, how does the Potency read?
A: inactive

Q: For `O=C(CS)OCCOC(=O)CS`, which Potency is on record?
A: inactive

Q: Which Potency does the source give for `CCCCCCCCCOC(C)=O` here?
A: inactive

Q: Which Potency does the source give for `O=C(O)Cc1ccc(-c2ccccc2)cc1` here?
A: inactive

Q: For `CC(=O)Nc1ccc(N)cc1`, which Potency is on record?
A: inactive

Q: Which Potency does the source give for `CO/N=C1\CN(c2nc3c(cc2F)c(=O)c(C(=O)O)cn3C2CC2)CC1CN` (centres undefined) here?
A: inactive

Q: With `c1cnc2c(n1)CCCC2` as the compound, how does the Potency read?
A: 38.9 µM (active)

Q: For `CCCCCC=CCC=CCCCCCCCC(=O)OCC`, which Potency is on record?
A: inactive

Q: Which Potency does the source give for `CC(C)=CC=O` here?
A: inactive

Q: With `CC(C)c1nnc2ccc(-c3ocnc3-c3cc(F)ccc3F)cn12` as the compound, how does the Potency read?
A: inactive

Q: With `Cc1cc2nc3ccc(=[N+](C)C)cc-3sc2cc1N` as the compound, how does the Potency read?
A: inactive

Q: With `O=C(/C=C/c1ccccc1)OCCCc1ccccc1` as the compound, how does the Potency read?
A: inactive

Q: Which Potency does the source give for `OCCSc1ccccc1` here?
A: inactive

Q: With `C=CC(C)(O)CCCC(C)CCCC(C)CCCC(C)C` (centres undefined) as the compound, how does the Potency read?
A: inactive

Q: With `COC(=O)[C@@H]1CC2=CC(=O)CC[C@]2(C)[C@@]23O[C@@H]2C[C@@]2(C)[C@@H](CC[C@@]24CCC(=O)O4)[C@H]13` as the compound, how does the Potency read?
A: inactive

Q: For `CCCCOC(=O)CCS`, which Potency is on record?
A: inactive

Q: Which Potency does the source give for `CCC(C)=O` here?
A: inactive

Q: Which Potency does the source give for `N#C[C@@H]1C[C@@H]2C[C@@H]2N1C(=O)[C@@H](N)C12CC3CC(CC(O)(C3)C1)C2` here?
A: inactive

Q: For `CCN(Cc1cccc(S(=O)(=O)O)c1)c1ccc(C(=C2C=CC(=[N+](CC)Cc3cccc(S(=O)(=O)[O-])c3)C=C2)c2ccccc2)cc1`, which Potency is on record?
A: inactive
